Hits are enriched below; roughly 13% of the tested compounds scored in any of these assays.
USP17 inh: inhibitors of human USP17 deubiquitinase; 47,000 compounds, 6.5% hits; inhibition, % at 50 µM; purified USP17, Ub-rhodamine cleavage fluorescence, 3 h
Target sequence (A8MUK1 whole entry, looked up): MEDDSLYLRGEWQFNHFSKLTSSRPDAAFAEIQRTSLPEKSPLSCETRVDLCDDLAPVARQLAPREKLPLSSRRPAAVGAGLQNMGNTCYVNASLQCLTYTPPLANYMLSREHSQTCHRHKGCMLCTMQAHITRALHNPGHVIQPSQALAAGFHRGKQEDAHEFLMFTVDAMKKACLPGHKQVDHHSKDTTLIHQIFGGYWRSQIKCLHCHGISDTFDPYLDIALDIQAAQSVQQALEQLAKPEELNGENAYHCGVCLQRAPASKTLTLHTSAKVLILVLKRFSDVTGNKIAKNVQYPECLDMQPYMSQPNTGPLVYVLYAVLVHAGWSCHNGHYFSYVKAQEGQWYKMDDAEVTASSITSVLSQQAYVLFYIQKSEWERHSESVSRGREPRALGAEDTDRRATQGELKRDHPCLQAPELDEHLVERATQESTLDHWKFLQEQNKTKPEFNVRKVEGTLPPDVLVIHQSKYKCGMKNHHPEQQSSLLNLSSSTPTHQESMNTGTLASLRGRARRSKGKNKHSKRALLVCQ
USP8 block: inhibitors of human USP8 deubiquitinase. P40818. purified USP8, Ub-rhodamine cleavage fluorescence, 30 min. inhibition, % at 20 µM. 47,000 compounds, 4.2% hits. AID 1645853
USP28 block: human USP28 deubiquitinase inhibition; Q96RU2; purified USP28, Ub-rhodamine cleavage fluorescence, 30 min; inhibition, % at 25 µM; 47,000 compounds, 3% hits; AID 1645857
USP7 block: blocks human USP7 ubiquitin-rhodamine cleavage; Q93009; purified USP7, Ub-rhodamine cleavage fluorescence; inhibition, % at 20 µM; 47,000 compounds, 0.3% hits; AID 1645854
USP30 inh: inhibitors of human USP30 deubiquitinase. Q70CQ3. purified USP30, Ub-rhodamine cleavage fluorescence. inhibition, % at 25 µM. 47,000 compounds, 5.3% hits
USP10 block: inhibitors of human USP10 deubiquitinase; purified USP10, Ub-rhodamine fluorescence, 60 min; Q14694; AID 1645856; inhibition, % at 20 µM; 47,000 compounds, 1.1% hits
Active calls of the source: *; / = not tested or not shown. No stated cut-off is given here; in the data, active means inhibition above about 30%; inactive means the rest.

SMILES | USP17 inh | USP8 block | USP28 block | USP7 block | USP30 inh | USP10 block
Cc1ccc(C(C(=O)NCc2ccc3c(c2)OCO3)N(C(=O)c2ccc3c(c2)OCCO3)C2CCCC2)cc1 (centres undefined) | 49* | 47* | -1 | 9 | -108 | -7
Cc1ccc(S(=O)(=O)c2cnc(SCC(=O)Nc3ccc(Cl)cc3)nc2N)cc1C | 80* | 23 | 48* | 9 | 39* | 5
COc1ccc(C(=O)N(O)c2ccccc2)cc1 | 29 | 78* | 4 | -5 | 12 | 0
CC1=C(c2ccccc2)S(=O)(=O)N(CC(=O)Nc2ccccc2C)C1=O | 10 | -5 | 14 | 6 | 13 | 1
CCOC(=O)c1ccc(NC(=O)Cn2cnc3c(nc4n3CCCCC4)c2=O)cc1 | 12 | 24 | 14 | -2 | 49* | 1
O=C(Cn1cc(S(=O)(=O)N2CCCCCC2)ccc1=O)Nc1ccccc1 | 36* | 9 | -9 | 0 | -13 | 5
CCc1cc(=O)oc2cc(OCC(=O)NC(c3ccccc3)c3ccccc3)ccc12 | 4 | 7 | 14 | 10 | 44* | 11
COc1ccc(-c2nc(C(N)=O)c3[nH]c(=O)n(-c4ccc(OC)c(OC)c4)c3n2)cc1 | -10 | 8 | -9 | 6 | -13 | -2
O=C(CC1C(=O)N(C2CCCC2)c2nc3ccccc3n21)Nc1ccccc1C(F)(F)F (centres undefined) | 34* | 17 | 0 | -26 | 23 | 0
O=C(Nc1ccccc1Cl)c1ccn(COc2ccccc2F)n1 | 66* | 35* | 29 | 9 | 57* | 5
CCOC(=O)c1cnn(-c2nc(-c3ccccc3)c(S(=O)(=O)c3ccc(Cl)cc3)s2)c1C(F)(F)F | 14 | 5 | 2 | 5 | 20 | 2
CCOc1ccc(CNC(=O)c2cc(CN3CCOCC3)on2)cc1 | 12 | 12 | 5 | 6 | 11 | 0
CCc1ccc(S(=O)(=O)Nc2ccc3[nH]ncc3c2)cc1 | 7 | 35* | 9 | 4 | 0 | 1
Cc1sc(-c2ccc(Cl)nc2)nc1OC(=O)c1ccc(F)cc1F | 53* | 11 | 10 | -2 | 45* | 6
Cc1cccc(NC(=O)c2ccc3c(c2)N(S(C)(=O)=O)CC3)c1 | 2 | 16 | 6 | -2 | 7 | 0
CCOc1ccc2c(c1)c(=O)c(C(=O)c1ccc(F)cc1)cn2CC(=O)Nc1ccccc1 | 4 | 38* | -1 | 17 | 0 | 28
COc1ccc(S(=O)(=O)NCc2ccc3c(c2)cc(C)n3C)cc1 | -44 | -22 | -87 | -23 | -373 | -6
Cc1ccc(NC(=O)c2nnn(-c3cccc(Cl)c3)c2C)cc1C | 2 | -2 | 4 | 2 | 18 | 1
COc1ccc(-c2nnc(SCC(=O)Nc3ccc4[nH]c(=O)[nH]c4c3)n2C)cc1 | 13 | 38* | 1 | 7 | 5 | -2
Cc1nc(SCC(=O)NCC2CCCO2)c2c(=O)n(C)c(=O)n(C)c2n1 (centres undefined) | 5 | 5 | 3 | 2 | 11 | 0
O=C(Nc1ccc2c(c1)OCO2)c1cc(-c2cccnc2)n(-c2ccccc2)n1 | 30* | 22 | 79* | -16 | 24 | 8
C[C@]12CN(C(=O)Cc3ccccc3F)C[C@H]1NC(=O)c1ccccc1C2=O | -4 | 0 | -8 | -1 | -11 | 0
O=C(CCc1nc2ccccc2s1)Nc1ccc(F)c(Cl)c1 | 21 | 1 | -13 | -19 | -69 | -4
O=C(Nc1ccccc1)c1nnn(-c2ccccc2)n1 | -2 | -14 | 1 | 0 | 8 | 2
Cc1nc(SCC(=O)c2ccc(F)cc2)c2oc3ccccc3c2n1 | 8 | 16 | -12 | 3 | 5 | 0
SMILES | USP17 inh | USP8 block | USP28 block | USP7 block | USP30 inh | USP10 block
CS(=O)(=O)N(CC(=O)Nc1ccc(S(=O)(=O)N2CCCC2)cc1)c1ccc(Cl)cc1 | 0 | 7 | -8 | 3 | 0 | 7
Cc1ccc(-c2cnc(C3CC3)o2)cc1S(=O)(=O)Nc1ccc(F)c(Cl)c1 | 66* | 4 | 29 | -37 | 2 | 39*
COc1cc(O)cc2c1C(=O)OC(C)CCCCCCC2 (centres undefined) | 40* | 9 | 24 | 24 | 37* | 38*
Cn1c(=O)c2c(ncn2CCOc2ccc(F)cc2)n(C)c1=O | 16 | 18 | 33* | 2 | 30 | -1
CN(C)C(=O)C1CN(C(=O)c2n[nH]c3c2CCCC3)CCN1C (centres undefined) | 9 | 11 | 8 | 4 | 26 | 0
CCC(C(=O)NCCc1cn2cccc(C)c2n1)c1ccccc1 (centres undefined) | -9 | 0 | -6 | 1 | -3 | 3
Cn1cccc1C(=O)N1CCC(n2c(C(F)(F)F)nc3ccccc32)CC1 | 14 | 22 | 11 | 1 | 13 | 2
Cc1cccc(C(=O)NCCc2nc3ccccc3n2Cc2ccccc2F)c1 | 17 | 0 | 2 | -68 | -5 | 7
Cc1cccc(S(=O)(=O)N2CCC(c3cc(N)on3)CC2)c1 | -3 | -24 | -8 | 1 | -14 | 1
CC(C)CCn1c(=O)c2ccccc2n2c(CCC(=O)N3CCN(Cc4ccccc4)CC3)nnc12 | -15 | -22 | -21 | -15 | -56 | -6
CN(CC(=O)Nc1ccc2c(c1)OCO2)S(=O)(=O)c1cccs1 | 14 | 50* | 7 | 0 | 3 | -1
CCNC(=O)c1cccc(NC(=O)c2cc(Cl)c3c(c2)OCO3)c1 | 0 | 0 | 31* | 0 | -7 | 1
CCOc1ccc2c(c1)c(=O)c(C(=O)c1ccccc1)cn2CC(=O)Nc1ccc2c(c1)OCCO2 | 0 | 95* | 15 | 8 | 69* | 53*
COc1ccc(CCNCc2cc3c(C)nn(-c4ccc(Cl)cc4)c3[nH]c2=O)cc1OC | 29 | 78* | 9 | 5 | -33 | -1
Cc1ccc2nc(CCc3ccc(NS(=O)(=O)c4cccc(Cl)c4)cc3)[nH]c2c1 | 12 | -4 | 37* | -55 | 0 | 17
COc1ccc(-c2[nH]c3ncccc3c2CN2CCN(C)CC2)cc1 | 20 | 17 | 15 | 4 | 29 | 2
COc1cccc(/C=C/c2nc(C#N)c(N3CCN(C(=O)c4cccs4)CC3)o2)c1 | 8 | 12 | 21 | -8 | 52* | 7
CCc1ccc(C(C)NC(=O)C2CCN(c3ccc4nncn4n3)CC2)cc1 (centres undefined) | 7 | 3 | 54* | -5 | 9 | 1
Cc1ccc(Cn2c(=O)c3ccccc3n3c(CCC(=O)NCCCN(Cc4ccco4)C4CCCC4)nnc23)cc1 | -6 | -8 | 2 | -81 | 19 | -3
O=C(Cc1ccc2ccccc2c1)NCCc1nc2ccccc2[nH]1 | -23 | -231 | -11 | -8 | -47 | -8
O=C(Cn1c(=O)n(CCCC(=O)NC2CCN(Cc3ccccc3)CC2)c(=O)c2ccccc21)Nc1cccc(Cl)c1 | 27 | -6 | -11 | -14 | -36 | -9
